This passage reports activation results from PubChem BioAssay AID485358 (National Center for Advancing Translational Sciences (NCATS), 2010).

In all, about 340,000 compounds went through this assay and about 1,800 (0.53%) were called active. Shown is part of a subset that was picked to be rich in actives. Unmarked numbers belong to inactive results.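 The calls were made as follows: active = activation over 3 SD above normal in the single-dose calcium agonist read (cut at about 30% in these data); inactive = the rest.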

Sequence of D(2) dopamine receptor (Homo sapiens) (P14416 whole entry, looked up): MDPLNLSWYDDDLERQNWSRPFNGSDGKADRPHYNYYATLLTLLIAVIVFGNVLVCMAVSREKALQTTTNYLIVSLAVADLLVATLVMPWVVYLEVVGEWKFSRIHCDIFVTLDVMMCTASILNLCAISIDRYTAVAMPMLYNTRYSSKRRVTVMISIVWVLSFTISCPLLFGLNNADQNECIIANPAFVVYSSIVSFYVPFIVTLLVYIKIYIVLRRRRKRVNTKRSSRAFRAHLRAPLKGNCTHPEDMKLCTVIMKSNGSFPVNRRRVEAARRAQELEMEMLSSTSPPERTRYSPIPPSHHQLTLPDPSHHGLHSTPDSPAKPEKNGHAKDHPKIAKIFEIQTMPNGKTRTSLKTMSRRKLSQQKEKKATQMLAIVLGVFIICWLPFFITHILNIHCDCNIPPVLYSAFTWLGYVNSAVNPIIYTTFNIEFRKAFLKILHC

For the test, the target named is D(2) dopamine receptor (Homo sapiens) (UniProt P14416). As to the kind of experiment: HTS Assay for Allosteric Agonists of the Human D2 Dopamine Receptor: Primary Screen for Agonists. Also: 0% is about no effect. Conditions: HEK293 T-REx D2 cells, calcium flux agonist mode; at 2 µM; stronger effect = higher value. The source says:
NIH Chemical Genomics Center [NCGC] NIH Molecular Libraries Probe Centers Network [MLPCN] MLPCN Grant: NS064831-01 Assay Submitter (PI): David Sibley Dopamine receptors (DARs) are involved in the etiology and/or therapy of a number of neuropsychiatric and endocrine disorders. For instance, all receptor-based antiparkinsonian drugs work via stimulating the D2 DAR subtype whereas all FDA-approved antipsychotic agents are antagonists of this receptor. […] There are three different types of allosteric modulators that we are seeking, two of which will stimulate or augment receptor signaling, allosteric agonists and potentiators, while the third, allosteric antagonists, will attenuate receptor signaling. The present primary screening assay measures compound agonism by tracking calcium flux in a […], inducible Hek293 Trex D2 cell line.
Freshly passaged cells are plated in 1536 well black, clear bottom plates at a density of 4000 cells/well in 3 ul of complete media containing 1x tetracycline inducer. After an overnight incubation at […] in 5% CO2, cells are loaded with 2 ul of the no wash Calcium Assay Kit (ABD Bioquest) and incubated at room temperature for 30 to 90 minutes. Agonist read: A 10 cycle (1 second/cycle) baseline measurement is taken and then the FDSS online 1536 pintool delivers 23 nl of compound library (as well as dopamine controls) to the plate. The plate is measured for kinetically at 1 cycle/sec for 180 seconds and is considered to be the agonist portion of the assay (eg, compounds which activate a positive calcium response during this portion are flagged as potential agonists). Following the 180 second read, 1 ul of either an EC20 (positive modulation assay) or EC80 (negative modulation assay) is delivered by an onboard pipette head. Measurements are taken kinetically for an additional 180 seconds.
(A change in cytosolic calcium serves as a functional read-out for many receptors and channels.)
On to `CCn1cc(C(=O)N2CCN(c3cc(Cl)ccc3C)CC2)c(=O)c2cc(S(=O)(=O)N3CCCC3)ccc21`, for which the activation was 0.428%.
As to `Cc1ccccc1C(=O)N(Cc1ccc(N(C)C)cc1)CC1CCCO1` (centres undefined), the activation was -0.0491%.
In the case of `CCOC(=O)N1CCN(c2c(NCCN3CCN(c4ccccc4F)CC3)c(=O)c2=O)CC1`, the activation is 10.4%.
On to `COc1ccc(-c2nc3nc(C)cc(C)n3c2Nc2c(C)cccc2C)cc1`, for which the activation was 2.98%.
In the case of `CCc1nnc(SCc2c(F)cccc2Cl)c2cc3sccc3n12`, the activation was 0.47%.
As for `COc1ccc(C(=O)N[C@H](C(=O)NCc2ccccc2)C(C)C)cc1`, the figure is -0.577%.
`CCCCCn1c(=O)[nH]c2cc(C(=O)NCCCN3CCCCC3C)ccc2c1=O` (centres undefined): the activation is 1.64%.
For the molecule `Cc1csc2nc(COc3ccc(NC(=O)COc4ccccc4)cc3)cc(=O)n12`, the activation was -0.592%.
With `CCNS(=O)(=O)c1ccc(NC(=O)CSc2nc(-c3ccco3)cc(C(F)(F)F)n2)cc1`, the activation is -0.45%.
Regarding `O=C(CN1CCN(c2ccccn2)CC1)NC1CCCCC1`, the activation is 67.6% (active).
As for `COc1ccc(CCn2cc3c(c2-c2ccc(Br)cc2)c(=O)n(C)c(=O)n3C)cc1OC`, the activation was -0.343%.
Turning to `CCN1CCN(c2ncnc3c2cnn3-c2ccc(C)c(C)c2)CC1`, the activation was 0.887%.
As to `O=C(c1ccco1)N1CCN(Cc2cccc(C(F)(F)F)c2)CC1`, the activation is 59.9% (active).
As for `CCOC(=O)C(Cc1ccccc1)NC(=O)CCc1c(C)nc2c(c(C)nn2-c2ccc(C)c(C)c2)c1C` (centres undefined), the figure is 3.29%; as for `CCn1cc(C(=O)NCc2ccc3c(c2)OCO3)c2cc(OC)c(OC)cc2c1=O`, -0.995%.
Turning to `O=C(O)/C=C/c1ccc(S(=O)(=O)N2CCCCCC2)cc1`, the activation was 19.8%.
Take `CCOC(=O)c1c(NC(C)=O)c2c3c(sc2n1Cc1c(C)cc(C)cc1C)CCCC3`: the activation was 0.0213%.
As for `Cc1ccc(C(=O)Nc2c(C(=O)NC(C)(C)C)oc3ccccc23)cc1`, the activation was 0.0939%.
Consider `Cc1c(Cl)cccc1NC(=O)CCC(=O)N/N=C/c1ccco1`, for which the activation was 0.478%.
For `CCOc1cc(C2c3c(-c4ccc(Br)cc4)n[nH]c3C(=O)N2c2ccc(Cl)cc2)ccc1O` (centres undefined), the activation was 0.413%.
Turning to `COc1ccc(-c2nc3scc(CCNS(=O)(=O)c4cc(F)ccc4OC)n3n2)cc1OC`, the activation is -1.74%.
For the molecule `COc1ccc(-c2nn(CC(=O)Nc3ccccc3F)c3c2cnc2ccc(F)cc23)cc1`, the activation is 0.341%.
Turning to `COc1cc(OC)c(NC(=O)c2cc(S(=O)(=O)N3CCCC3)cn2C)cc1Cl`, the activation was 2.37%.
With `O=C(CSc1nc2c(c(=O)[nH]1)CN(Cc1ccc3c(c1)OCO3)CC2)Nc1cc(F)ccc1F`, the activation was 0.843%.
As for `O=C(CCCNS(=O)(=O)c1cccc2nsnc12)NCCN1CCN(c2ccccc2F)CC1`, the figure is 24.7%.
Consider `Cc1nn(C)cc1N1C(=O)c2cccc3c(N)ccc(c23)C1=O`, for which the activation was 74% (active).
For `O=C(CN1CCN(c2ccccc2)CC1)Nc1ccc(F)cc1`, the activation is 19.7%.
As to `Cc1ccccc1NC(=O)Cn1c(=O)n(Cc2ccco2)c(=O)c2ccc(C(=O)NC3CCCC3)cc21`, the activation is 0.581%.
The figure for `CCOc1ccc(NC(=O)Cn2cc(C(=O)c3ccc(C)cc3)c(=O)c3cc4c(cc32)OCCO4)cc1` is -0.524%.
The figure for `Cc1ccccc1Nc1nc(N)nc(CSc2ccccc2)n1` is 0.151%; for `Fc1ccc2[nH]c3c(N4CCN(Cc5ccc6c(c5)OCO6)CC4)ncnc3c2c1` it is 35.9% (active).
The figure for `CCn1cc(C(=O)N2CCN(C3CCCCC3)CC2)c2cc(OC)c(OC)cc2c1=O` is 0.186%; for `COc1ccc(CNC(=O)CSCc2nc(-c3ccccc3F)oc2C)cc1` it is -0.228%.
With `COc1ccc(-n2c(=O)c3sc4ccccc4c3n(CC(=O)Nc3cccc(C)c3)c2=O)cc1`, the activation was 1.94%.
As for `COc1cccc(NC(=O)N2CCN(C(=O)c3nsc4ccccc34)CC2)c1`, the figure is -0.159%; as for `COc1ccc(NC(=O)NC(C)c2c(-n3cccc3)sc(C)c2C)cc1OC` (centres undefined), 0.829%; as for `COc1cc(C(=O)N2CCN(c3ccc(Nc4ccc(C)cc4)nn3)CC2)cc(OC)c1OC`, -0.205%.
`O=C(c1c(Cl)cccc1Cl)N1CCN(c2cccc3[nH]ccc23)CC1`: the activation is 41.5% (active).
In the case of `CC(C)OP(=O)(OC(C)C)C(Nc1ccccc1)c1cccc([N+](=O)[O-])c1` (centres undefined), the activation is -2.16%.
`CO/N=C/c1cn(-c2ccc(Cl)cc2)nn1`: the activation is 33.3% (active).
As for `Cc1ccc(-c2cn3c(n2)sc2cc(C(=O)NCCCc4ccccc4)ccc23)cc1`, the figure is 1.23%; as for `O=C(CC1C(=O)NCCN1C(=O)c1ccc([N+](=O)[O-])cc1)Nc1cccc(Cl)c1` (centres undefined), -0.121%.
In the case of `O=C(/C=C/c1ccccc1)N1CCN(Cc2cc(=O)n3nc(-c4ccccc4F)sc3n2)CC1`, the activation is 0.305%.
`CCN1CCCC1CNC(=O)c1cc2c(=O)n(C)c3ccccc3c2n1C` (centres undefined): the activation was 1.59%.
Consider `COC(=O)c1ccc(NC(=O)c2cnn(-c3ccc(Cl)cc3)c2C2CCN(C(=O)OC(C)(C)C)CC2)cc1`, for which the activation is -0.0655%.
As for `CCc1ccc(Sc2cc(C(=O)NCCCOC(C)C)c3ccccc3n2)cc1`, the activation is 0.0547%.
The figure for `O=C(CCN1CCN(c2ccccc2)CC1)NNC(=S)Nc1ccccc1` is 56.1% (active); for `O=C(NCCc1c[nH]c2ccccc12)C1CCN(Cc2ccc(Br)cc2)CC1` it is -0.253%.
`CCc1ccccc1NC(=O)Cc1ccc(NC(=O)N2CCCCc3ccccc32)cc1`: the activation was 0.173%.
As for `CCOc1ccc(N(Cc2ccccc2)C(=O)c2nc(S(C)(=O)=O)ncc2Cl)cc1`, the figure is 10%; as for `COc1ccc(NC(=O)CN2CCCN(Cc3ccccc3)S2(=O)=O)cc1`, -1.11%; as for `COc1cc(NC(=O)c2nc3ccccc3nc2C)cc(OC)c1OC`, 0.0893%.
In the case of `Cc1ccccc1C(=O)Nc1cc(C)c(O)c(-c2nc3ccccc3o2)c1`, the activation is -0.387%.
Take `CC(C)c1ccc(OCC(O)Cn2cnc3ccccc32)cc1` (centres undefined): the activation is 1.03%.
Take `Oc1ccc(CN2CCN(c3ncccn3)CC2)cc1`: the activation is 84.4% (active).
On to `COc1ccc(N2CCN(Cc3cc(=O)oc4ccc5ccccc5c34)CC2)cc1`, for which the activation is 48.7% (active).
The figure for `COc1ccccc1CNc1ccc(-c2nc(-c3ccccc3C)no2)cc1[N+](=O)[O-]` is 2.39%; for `Cn1nnnc1SCCCNCc1ccc(Cl)cc1` it is 0.973%; for `CC(=O)Nc1ccc(OCC(O)CN2CCN(c3ccccc3Cl)CC2)cc1` (centres undefined) it is 71.6% (active).
On to `Cc1cc(C)cc(NC(=O)Cn2nc(N3CCN(c4ccccc4)CC3)ccc2=O)c1`, for which the activation is 0.0127%.
Consider `O=C(Oc1cccc(O)c1)C1CCCCC1`, for which the activation is 0.57%.
The figure for `COc1cccc(CNC(=O)C2CCCN(c3ncnc4c3nc3n4CCCCC3)C2)c1` (centres undefined) is -0.0991%.
On to `Cc1cccc(-c2nnc(SCC(=O)N3CCCc4ccccc43)o2)c1`, for which the activation was -1.45%.
As for `O=C(c1ccco1)N1CCN(C(=S)Nc2cc(F)cc(F)c2)CC1`, the figure is 0.216%.
As to `O=C(NCc1ccc(Cl)cc1)c1ccc2c(c1)nnn2C1CCCC1`, the activation is -0.221%.
With `Cn1c(C(=O)NCCc2ccsc2)cc2c(=O)n(C)c3ccccc3c21`, the activation was 0.0188%.
`CN1c2ccc(Cl)cc2-c2nc(SCC(=O)Nc3cc(F)ccc3F)ncc2S1(=O)=O`: the activation is 0.0638%.
For `O=C(COc1coc(CN2CCN(c3ccccc3)CC2)cc1=O)N1CCc2ccccc21`, the activation is -0.514%.
For the molecule `Cc1c(NC(=O)c2cc(=O)c3ccccc3o2)c(=O)n(-c2ccccc2)n1C`, the activation is 0.0233%.
As for `O=C(CN1CCN(c2ccccc2F)CC1)c1ccc2c(c1)OCO2`, the activation was 34.1% (active).
Regarding `OC(COCc1ccco1)CN1CCN(c2ccccc2)CC1` (centres undefined), the activation is 85.6% (active).
On to `CCOc1ccccc1N1CCN(C(=O)COc2ccc3c(C)cc(=O)oc3c2)CC1`, for which the activation was -0.577%.
Turning to `CC(C)c1csc(CN2CCC(CO)(Cc3ccccc3)CC2)n1`, the activation was 0.222%.
Take `O=[N+]([O-])c1ccc(C=Nc2ccc(Cl)cc2Cl)s1`: the activation is 33.6% (active).
With `CCN1CCN(CCCNC(=O)c2ccc3c(c2)sc2nc(-c4ccc(OC)cc4)cn23)CC1`, the activation is 1.86%.
With `CCS(=O)(=O)N1CCC(C(=O)N2CCN(c3ccccc3)CC2)CC1`, the activation was 4.45%.
Take `CCOc1cc2[nH]c(=S)n(CCN3CCCCC3C)c(=O)c2cc1OCC` (centres undefined): the activation was 30.2% (active).
Consider `CC(CCc1ccc(O)cc1)NCc1ccc(Cl)cc1Cl` (centres undefined), for which the activation is 32.8% (active).
Turning to `COc1cc(OC)c2ccc(=O)oc2c1C(CCN1CCN(c2ccccc2)CC1)c1ccc2c(c1)OCO2` (centres undefined), the activation is 78.4% (active).
As for `COc1cccc(C(=O)NCc2ccc3c(c2)CCN3C(=O)c2ccncc2)c1`, the activation is -0.0874%.
On to `O=C(CN1CCN(c2ccccn2)CC1)NCc1cccs1`, for which the activation was 18.2%.
As for `COc1cccc(OCc2cc(C(=O)N3CCN(C(=O)c4ccco4)CC3)no2)c1`, the figure is -0.444%; as for `COc1cc(C(CCN2CCN(c3ccccc3)CC2)c2c(OC)cc(OC)c3ccc(=O)oc23)cc(OC)c1OC` (centres undefined), 25.6%.
Take `COc1ccccc1CNC(=O)CCn1c(=O)c2ccccc2n(CC(=O)Nc2ccc(Br)cc2F)c1=O`: the activation is -0.617%.
Turning to `O=C(NC1CCCCC1)c1ccc2c(=O)n(CC3CCCO3)c(=O)[nH]c2c1` (centres undefined), the activation is 31.5% (active).
On to `O=c1cc(CCl)nc2scc(-c3ccccc3)n12`, for which the activation was 39.4% (active).
As for `COCCNC(=O)c1ccc2c(c1)N=C(C)c1cc(C)ccc1S2`, the figure is 0.312%; as for `Cc1ccc2c(=O)oc(N(C)C)nc2c1`, -0.369%; as for `Cc1cccc(OCC(O)CN2CCN(CCN3C(=O)c4cccc5cccc(c45)C3=O)CC2)c1C` (centres undefined), -0.617%.
